Results filed as inconclusive are left out. Unmarked numbers belong to inactive results. Active and inactive are the calls of the source. Calls come from the whole dose curve; as a rule, active = well fitted inhibition curve with a large enough effect; inconclusive = small, poorly fitted or top-dose-only effect; inactive = flat fitted curve, though single readings scatter. *1 amine or outer side, *2 acyl side, *3 side chain or, on linkers, in order; H or OH if unused. Where a SMILES comes first, the peptide text is derived from it. Bridges are numbered along the chain shown (N, C = ends). [ ]: non-standard residue; d: D form. The star is where a group is joined. ξ: configuration not given here. ξhTyr(3S-OH,4S-OH,3'-OSO3H) = NC(C(=O)O)[C@H](O)[C@@H](O)c1ccc(O)c(OS(=O)(=O)O)c1; Orn(4R-OH,5R-OH) = O=C([C@H](C[C@@H](O)[C@@H](O)N[*:3])N[*:1])[*:2]; X2 = CCCCCOc1ccc(-c2cc(-c3ccc(C(=O)*)cc3)no2)cc1; X3 = C[C@H]1CN([*:1])C(C(=O)[*:2])[C@H]1O; ξGln(3R-OH) = NC(=O)C[C@@H](O)C(N)C(=O)O; ξPro(4R-OH) = O=C(O)C1C[C@@H](O)CN1; ξThr(3R) = C[C@@H](O)C(N)C(=O)O
These molecules were tested against Glutathione peroxidase 1 (Homo sapiens) (UniProt P07203) (assay: Primary qHTS Assay for Inhibitors of Recombinant Selenoprotein Glutathione Peroxidase 1 (GPX1) (AID 1845191; note: nearly all actives have a fitted effect of over 65% in size)). Details: recombinant GPX1, GR-coupled NADPH fluorescence, 15 min; series mostly up to 27.7 µM; activity, negative = inhibition: at the top concentration.
Sequence of Glutathione peroxidase 1 (Homo sapiens) (P07203 whole entry, looked up): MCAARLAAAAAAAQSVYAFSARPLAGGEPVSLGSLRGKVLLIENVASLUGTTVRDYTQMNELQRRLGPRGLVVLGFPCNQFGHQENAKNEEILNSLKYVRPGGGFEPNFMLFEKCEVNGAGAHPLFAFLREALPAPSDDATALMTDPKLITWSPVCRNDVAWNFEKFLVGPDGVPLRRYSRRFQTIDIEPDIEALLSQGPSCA
Method in brief: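 GR-coupled readout: NADPH consumption tracked by fluorescence, ex 340/em 450 nm, at t=0 and after 15 min at RT. Final mix 10 nM GPX1, 1 mM GSH, 0.5 mM CHP, 0.5 mM NADPH, 100 nM GR, 0.01% BSA, following 30 min enzyme–compound preincubation.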
For NC1(c2ccc(NC(=O)c3ccnc(-c4cc(C(=O)O)ccn4)c3)cc2)CC1, the “outcome” value was “inactive [at 48.8 µM]”. In the case of O=C(O)c1cccc(C(=O)CCC2OC(n3cnc4c(=O)[nH]cnc43)C(O)C2O)c1 (centres undefined), the “outcome” value is reported as “inactive”. In the case of COc1cc(O)cc(O[C@@H]2O[C@H](CO)[C@@H](O[C@@H]3OC[C@](O)(CO)[C@H]3O)[C@H](O)[C@H]2O)c1OC, the “activity, negative = inhibition” value is reported as 4.32%. With CS(=O)(=O)c1ccccc1N1CCN(c2nc3c(c(=O)[nH]2)CSCC3)CC1 the “activity, negative = inhibition” value was -21.2% [at 48.8 µM]. In the case of Nc1nc(COC(=O)c2ccc([N+](=O)[O-])cc2)nc(Nc2ccccc2)n1, the “activity, negative = inhibition” value is reported as -5.59% [at 48.8 µM]. For CC(=O)O[C@@H]1[C@H](O[C@@H]2OC[C@](O)(CO)[C@H]2O)[C@@H](O[C@@H]2O[C@@H](C)[C@H](O)[C@@H](O[C@@H]3O[C@H](CO)[C@@H](O)[C@H](O)[C@H]3O)[C@H]2O)[C@H](OC(=O)[C@]23CCC(C)(C)C[C@H]2C2=CCC4[C@@]5(C)C[C@H](O)[C@H](O[C@@H]6O[C@H](C(=O)O)[C@@H](O)[C@H](O)[C@H]6O)[C@@](C)(C(=O)O)C5CC[C@@]4(C)[C@]2(C)CC3)O[C@@H]1C (some centres undefined), the “outcome” value was “inactive [at 9.52 µM]”. C=C(C(=O)O)C1CC(OC(=O)CC(C)CC)C2(C)CCCC(=C)C2C1 (centres undefined) was tested, and the “activity, negative = inhibition” value was -3.9%. With OC[C@H]1O[C@@H](OC[C@H]2O[C@@H](OCc3ccccc3)[C@H](O)[C@@H](O)[C@@H]2O)[C@H](O)[C@@H](O)[C@@H]1O the “outcome” value was “inactive”. In the case of C=C1C[C@H](O)[C@@H](O)[C@@]2(C)C1[C@@H](O)[C@H]1OC(=O)C3[C@@H](C)[C@@H](O)[C@H](O)C2[C@]31C (some centres undefined), the “activity, negative = inhibition” value is reported as -7%. In the case of C=C1CC2C(C)(CCC(=O)O)C(C(C)(C)O)CCC2(C)C2(C(=O)OC)C(=O)C(C)(O)C(=O)C12C (centres undefined), the “activity, negative = inhibition” value is reported as -4.33%. With COC(=O)C1(O)C(OC(C)=O)CCC2C3(CC(c4ccoc4)OC3=O)C(C)=CCC21C(=O)OC (centres undefined) the “outcome” value was “inactive”. C[C@@H]1O[C@@H](O[C@H]2[C@@H]3C=CO[C@@H](O[C@@H]4O[C@H](CO)[C@@H](O)[C@H](O)[C@H]4O)[C@@H]3[C@@]3(CO)O[C@@H]23)[C@H](O)[C@H](O)[C@H]1OC(=O)/C=C/c1ccc(O)cc1 was tested, and the “activity, negative = inhibition” value was -7.13% [at 15.3 µM]. In the case of CCC(=O)OCC(=O)[C@@]1(OC(=O)CC)[C@@H](C)C[C@H]2[C@@H]3CCC4=CC(=O)C=C[C@]4(C)[C@@]3(F)[C@@H](O)C[C@@]21C, the Potency is reported as “inactive”. OC[C@@]1(O)CO[C@H](OC[C@H]2O[C@@H](OCCc3ccccc3)[C@H](O)[C@@H](O)[C@@H]2O)[C@@H]1O was tested, and the “activity, negative = inhibition” value was 0.74%. For Cc1c(Cc2ccc3ccccc3n2)c2cc(F)ccc2n1CC(=O)O, the “activity, negative = inhibition” value was -18.6% [at 48.8 µM]. In the case of C=C1CCC2(OC1)OC1CC3C4CC=C5CC(O)CC(O[C@@H]6OC[C@H](OC(=O)C(O)C(C)CC)[C@H](O)[C@H]6O[C@@H]6O[C@@H](C)[C@H](O)[C@@H](O)[C@H]6O)C5(C)C4CCC3(C)C1C2C (some centres undefined), the “activity, negative = inhibition” value is reported as -16.3% [at 15.3 µM]. In the case of C[C@H](/C=C/[C@@]1(O)[C@H](C)CC(=O)CC1(C)C)O[C@@H]1O[C@H](CO[C@@H]2OC[C@@H](O)[C@H](O)[C@H]2O)[C@@H](O)[C@H](O)[C@H]1O, the “activity, negative = inhibition” value is reported as 0.0064%. C[C@@H]1C[C@@H](O)[C@@]2(CO)C(CO)=CCC[C@@H]2[C@@]12C[C@@H](c1ccoc1)OC2=O was tested, and the “activity, negative = inhibition” value was -1.74%. In the case of CC1(C)CC[C@]2(C(=O)O)CC[C@]3(C)C(=CCC4[C@@]5(C)CC[C@H](O[C@H]6O[C@H](C(=O)O)[C@@H](O)[C@H](O[C@@H]7O[C@H](CO)[C@H](O)[C@H](O)[C@H]7O)[C@H]6O)C(C)(C)C5CC[C@]43C)[C@@H]2C1 (some centres undefined), the “activity, negative = inhibition” value is reported as -20.4% [at 15.3 µM]. For C=CC(C)(O)CC/C=C(\C)C1CC=C(C)C(=O)O1 (centres undefined), the “activity, negative = inhibition” value was 2.81% [at 48.8 µM]. With COc1cc(C(CO)C(OC2OC(CO)C(O)C(O)C2O)c2ccc(O)c(OC)c2)ccc1O (centres undefined) the “activity, negative = inhibition” value was 1.45%. For CC12CC(O)C(O)C=C1c1cc(O)cc(O)c1C(=O)O2 (centres undefined), the “outcome” value was “inactive [at 48.8 µM]”. In the case of C[C@]1(OC(=O)/C=C\c2ccc(O)cc2)C[C@@H](O)[C@]2(O)C=CO[C@@H](O[C@@H]3O[C@H](CO)[C@@H](O)[C@H](O)[C@H]3O)C12 (some centres undefined), the “activity, negative = inhibition” value is reported as -10.5%. In the case of CCCCNc1nc(N)c2[nH]c(=O)n(Cc3ccc(OCCN(C)C)nc3)c2n1, the “outcome” value is reported as “inactive [at 48.8 µM]”. COc1cc(/C=C/C(=O)O[C@H]2C[C@@H]3C(C(=O)O)=CO[C@@H](O[C@@H]4O[C@H](CO)[C@@H](O)[C@H](O)[C@H]4O)[C@@H]3[C@H]2C)ccc1O was tested, and the “outcome” value was “inactive”. For COC1OC(=O)C2=C1C1(C)CCCC(C)(C)C1CC2O (centres undefined), the “outcome” value was “inactive [at 48.8 µM]”. With C/C=C/C=C/C=C/C(=O)N(C)C(C(=O)NC(C)C(=O)N1CCCC1C(N)=O)C(C)C (centres undefined) the “activity, negative = inhibition” value was 1.37%. With Cc1[nH]c2ccccc2c1CC(=O)N[C@@H](Cc1ccccc1)C(=O)N(C)c1ccccc1 the “outcome” value was “inactive [at 48.8 µM]”. C[C@H]1CC[C@H]2[C@@H](C=C[C@@](C)(O)[C@]2(C)C(=O)CCO)C1 was tested, and the “activity, negative = inhibition” value was -16.5% [at 48.8 µM]. With CC1(CO)CCCC2(C)C3COC(=O)C3=CC(O)C12 (centres undefined) the “activity, negative = inhibition” value was -11.1% [at 48.8 µM]. With COC(=O)C1=CO[C@@H](O[C@@H]2O[C@H](CO)[C@@H](O)[C@H](O)[C@H]2O)[C@@H]2[C@@H](C)[C@@H](OC(=O)/C=C/c3ccccc3)[C@@H](O)[C@H]12 the “outcome” value was “inactive”. In the case of C=C[C@H]1[C@H](O[C@@H]2O[C@H](CO)[C@@H](O)[C@H](O)[C@H]2O)OC=C(C(=O)OC)[C@H]1CC=O, the “activity, negative = inhibition” value is reported as 0.082%. O=[N+]([O-])c1cc(Cl)ccc1S(=O)(=O)N1CCN(Cc2ccccc2)CC1 was tested, and the “activity, negative = inhibition” value was -20.1% [at 48.8 µM]. With CCC1=C(C)C(=O)C(C)CC12C(=O)CCC2C(=O)O (centres undefined) the “outcome” value was “inactive [at 48.8 µM]”. For CC(=O)c1ccc(O[C@@H]2O[C@H](CO[C@@H]3OC[C@@H](O)[C@H](O)[C@H]3O)[C@@H](O)[C@H](O)[C@H]2O)cc1, the “activity, negative = inhibition” value was -12.6%. CC1=C(C(=O)OC2OC(COC3OC(CO)C(O)C(O)C3O)C(O)C(O)C2O)C(C)(C)CCC1 (centres undefined) was tested, and the “activity, negative = inhibition” value was -14.7%. With CCCCCOc1ccc(-c2cc(-c3ccc(C(=O)N[C@H]4C[C@@H](O)[C@@H](O)NC(=O)C5[C@@H](O)[C@@H](C)CN5C(=O)C([C@H](O)CC(N)=O)NC(=O)C([C@H](O)[C@@H](O)c5ccc(O)c(OS(=O)(=O)O)c5)NC(=O)C5C[C@@H](O)CN5C(=O)C([C@@H](C)O)NC4=O)cc3)no2)cc1 (stereo partly drawn) (X2-[Orn(4R-OH,5R-OH)][ξThr(3R)][ξPro(4R-OH)][ξhTyr(3S-OH,4S-OH,3'-OSO3H)][ξGln(3R-OH)][X3]; lactam 1-C) the Potency was “inactive”. With CC1(C(=O)O)CCCC2(C)C3CCC4CC3(CCC12)CC4C(=O)O (centres undefined) the “activity, negative = inhibition” value was -12.1%. In the case of CC(O)CCc1ccc(O[C@@H]2O[C@H](CO)[C@@H](O)[C@H](O)[C@H]2O)cc1 (some centres undefined), the “activity, negative = inhibition” value is reported as -6.67%.
% is set by controls: 0 for no effect and ±100 for the full control effect.
